aSyn UTR act: Activators working through SNCA 5'UTR binding (MLPCN) | AID 1814 | alpha-synuclein 5'UTR reporter, activators screen | actives 7.1% (n = 300,000) | activity score, % (tested at 7.5 µM), hits read low; in the data active = activity score below about -60%
* marks the source's active call; other numbers are inactive results. Only a sample is shown.

SMILES | aSyn UTR act
CCCCC(=O)NC(c1cccs1)c1cc(Cl)c2cccnc2c1O (stereo not given) | 80.3
COc1ccc(-c2nnc(NC(=O)C3CCCO3)s2)cc1 (stereo not given) | -111.9*
Cc1ccc(NC(=O)c2nsc(Cl)c2Cl)cc1 | -112.7*
O=C(Nc1cc(-c2nc3ncccc3o2)ccc1Cl)c1ccc([N+](=O)[O-])o1 | -199.9*
CC1(C)CC(N=c2cc(-c3ccccc3)oc3ccc(Cl)cc23)CC(C)(C)N1 | 99.4
O=C(COc1ccc2ccc(=O)oc2c1)c1ccccc1 | -101.8*
Cc1ccccc1-c1nnc(-c2ccccc2)o1 | -137.9*
Cc1ccc(C)c(OCc2cc(C(=O)N3CCN(c4ccccc4)CC3)no2)c1 | -115.0*
COc1ccccc1OCCNC(=O)c1ccc2c(c1)OCCO2 | -68.5*
Cc1ccccc1OCC(=O)NC1CCCCCCC1 | -65.4*
Cc1cccc(-n2ncc3c(N4CCOCC4)ncnc32)c1 | 77.3
N#Cc1cc2cc3c(cc2nc1SCC(=O)N1CCCC1)OCCO3 | -84.6*
CCSc1nnc(NC(=O)c2ccccc2C)s1 | -117.2*
O=c1c(Br)c(N2CCOCC2)cnn1-c1ccccc1 | -144.2*
COc1ccc2c(c1)C(=NN)c1cc(OC)ccc1-2 | -65.1*
O=C(CSc1nnc(-c2ccco2)o1)c1ccc[nH]1 | -158.0*
CN1CCN(c2ccc(NC(=O)c3ccc4ccccc4c3)cc2)CC1 | 85.3
O=C(COc1ccccc1)Nc1ccc(-c2nnc(-c3ccco3)o2)cc1 | -83.9*
COc1ccc(-c2nc3n(c2C)Cc2ccccc2-3)cc1 | -129.5*
C/C(=N\NC(=O)c1ccc(CSc2nncn2C)cc1)c1cccs1 | -62.1*
c1ccc2c(Nc3nnc(-c4ccncc4)s3)cccc2c1 | -186.2*
COc1ccc(-c2cc(C(=O)Nc3ccc(C(N)=O)cc3)c3ccccc3n2)cc1 | -119.4*
COC(=O)c1ccc(NC(=O)c2ccc3c(c2)OCO3)cc1 | -143.7*
C/C(=C\c1ccccc1)C(=O)Nc1cc(C)on1 | -161.0*
O=C(c1ccc(-c2cccc(Cl)c2Cl)o1)N1CCOCC1 | -132.9*
SMILES | aSyn UTR act
COc1ccc(-c2cn3ccccc3n2)cc1[N+](=O)[O-] | -162.2*
O=C(Nc1ccc2oc(=O)ccc2c1)c1ccc(-c2cccc([N+](=O)[O-])c2)o1 | 91.5
CC(=NC1CCCC1)c1c(C)[nH]n(-c2nc3ccccc3s2)c1=O | 94.2
Cc1cccc(C(=O)N=c2sccn2C)c1[N+](=O)[O-] | -133.5*
O=C(CC(=O)c1cc(Cl)ccc1O)c1ccccc1 | -98.9*
Cc1cccc(Nc2nc(N)nc(CSC(=S)N3CCOCC3)n2)c1 | -108.4*
COc1ccc(NC2=C(NCCO)C(=O)c3ccccc3C2=O)cc1 | -91.5*
OCCn1c(-c2ccc3c(c2)OCO3)csc1=Nc1ccccc1 | -97.1*
COc1cccc(NC(=O)CC(=O)c2ccc([N+](=O)[O-])cc2)c1 | -115.4*
Cc1nc(-c2ccccc2)nc2[nH]c(=O)n(-c3ccccc3)c(=O)c12 | -92.8*
Cc1oc2c(c1C(=O)c1ccccc1)C(=O)C(=O)c1ccccc1-2 | 126.8
CCOc1ccc(NC(=O)C(c2ccccn2)N(C(=O)CCl)c2ccc(OC)cc2)cc1 (stereo not given) | -161.0*
COc1ccc(/C(N)=N/OC(=O)C2CCCCC2)cc1OC | -86.3*
Cn1c(NCc2c[nH]c3ccccc23)nc2ccccc21 | -98.0*
Cc1cc(C)c2nc(NNC(=O)c3ccc(S(=O)(=O)N4CC(C)CC(C)C4)cc3)sc2c1 (stereo not given) | 71.9
CCCC(=O)Nc1nnc(/C=C/c2ccc(OC)cc2)s1 | -106.6*
Cc1c(CCC(=O)N2CCC(C(=O)O)CC2)c(=O)oc2cc3oc4c(c3cc12)CCCC4 | 74.1
Cn1c(=O)[nH]c(=O)c2c1nc(Br)n2Cc1cccc(Br)c1 | -70.1*
Cc1nc(NC(=O)/C=C/c2ccccc2)sc1C(=O)NCCO | -67.0*
COc1ccccc1C(=O)Nc1nnc(SCC(=O)NCc2ccco2)s1 | -67.4*
C/C(=N\NC(=O)c1cc(Br)ccc1O)c1cccs1 | -110.8*
O=C(Oc1ccc2c(c1)OCO2)c1ccc(F)cc1Cl | -176.2*
c1ccc(OCc2nc3ccccc3[nH]2)cc1 | -152.6*
COc1ccc(C2=NCN(c3ccc(C)cc3)C(=S)N2)cc1 | -138.1*
Cc1nc(NC(=O)c2ccc(Cl)cc2)nc2cc3c(cc12)OCO3 | -84.1*
SMILES | aSyn UTR act
O=C(c1ccc(F)cc1)c1cnc(Nc2ccccc2)s1 | -161.4*
Cc1cc(NC(=O)c2ccco2)no1 | -61.8*
CCN(CC)c1ccc2cc(NC(=O)CCC(=O)O)c(=O)oc2c1 | 120.2
Cc1cccc(/C=C(\c2nc3ccccc3[nH]2)S(=O)(=O)c2ccccc2)c1 | -118.5*
O=C(COc1ccccc1-c1ccccc1)N/N=C/c1cccc2ccccc12 | 75.3
c1ccc(OCc2nnc(-c3ccccc3)o2)cc1 | -129.2*

Screening data as filed in PubChem.
